The values below come from ChEMBL document CHEMBL1961873, “Compounds: GSK PKIS; Assays: Nanosyn kinase panel” (2012).

Usually inhibition stands for the relative decrease from the control value, in per cent.

Each structure is given as a SMILES string.

The target in one assay is Mitogen-activated protein kinase 14 (Homo sapiens) (UniProt Q16539). The note with it: at 1 µM.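 Further: values are mean percent inhibition of p38alpha kinase activity.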
Chain of Mitogen-activated protein kinase 14 (Homo sapiens) (Q16539 whole entry): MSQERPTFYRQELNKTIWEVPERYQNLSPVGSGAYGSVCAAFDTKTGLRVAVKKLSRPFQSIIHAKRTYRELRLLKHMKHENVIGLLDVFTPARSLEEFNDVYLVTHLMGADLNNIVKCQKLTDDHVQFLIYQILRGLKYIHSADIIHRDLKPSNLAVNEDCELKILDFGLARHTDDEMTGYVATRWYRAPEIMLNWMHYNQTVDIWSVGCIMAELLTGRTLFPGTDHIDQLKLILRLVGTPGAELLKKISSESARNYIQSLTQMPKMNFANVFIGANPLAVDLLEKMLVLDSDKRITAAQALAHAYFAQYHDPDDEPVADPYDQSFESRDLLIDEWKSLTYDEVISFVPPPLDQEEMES
Consider `CN1CCN(C(=O)c2ccc(NC(=O)Nc3ccc(N(C)c4ccnc(Nc5ccc(CS(C)(=O)=O)cc5)n4)cc3)cc2)CC1`, for which the inhibition came to 4.32%.
In the case of `Oc1cccc(-c2nc(-c3ccccc3)[nH]c2-c2ccncc2)c1`, the inhibition is 71.1%.
The same measure, in the same setting: the result for `COc1cccc(-n2ncc3c(N/N=C/c4ccc(C)cc4)ncnc32)c1` reads 9.02%.
On the same count and under the same terms, then `CN(C)CCCn1c(-c2nonc2N)nc2cnccc21`, with 12.9%.
The same measure, in the same setting: then `NS(=O)(=O)c1cccc(-c2cc3ccncc3cc2OCc2ccccc2)c1`, with 8.87%.
`O=C1Nc2ccccc2/C1=C/Nc1ccc2[nH]c(=O)[nH]c2c1`: the inhibition was 11.5%.
With `Cc1ccc(C(=O)NC2CC2)cc1-c1ccc2[nH]ncc2c1`, the inhibition worked out at 52.8%.
Turning to `N#Cc1c(NC(=O)c2ccccc2F)sc2c1CCCC2`, the inhibition is -1.18%.
Same read-out and setting: then `COC(=O)c1ccc2c(c1)C(=Cc1cc(Br)c(O)c(Br)c1)C(=O)N2`, with 7.6%.
Still for that read-out and setting: then `NS(=O)(=O)c1ccc(N/N=C2\C(=O)Nc3ccc(Cl)cc32)cc1`, with 4.11%; and `O=C(Nc1ccc(Oc2ccc3[nH]c(NC(=O)c4ccco4)nc3c2)cc1)Nc1cc(C(F)(F)F)ccc1F`, with 39.4%; and `CS(=O)(=O)Nc1cccc(-c2ccc3c(NC(=O)C4CC4)n[nH]c3c2)c1`, with 6.14%.
Same read-out and setting: then `c1ccc(Nc2ncc(-c3ccccc3)o2)cc1`, with 11.8%; and `CC(C)c1ccc(Nc2nccc(-c3cnn4ncccc34)n2)cc1`, with 28.2%.
Turning to `CCS(=O)(=O)c1ccc(OC)c(Nc2ncc(-c3cccc(OC)c3)o2)c1`, the inhibition is 7.73%.
The same measure, in the same setting: the result for `N#Cc1cccc(Nc2nccc(-c3cnn4ncccc34)n2)c1` reads 14.6%; that for `COc1cc2ncnc(Nc3ccc4c(cnn4Cc4ccccc4)c3)c2cc1OC`, 3.94%; that for `COc1cc2ncn(-c3cc(OCc4ccccc4S(C)(=O)=O)c(C#N)s3)c2cc1OC`, 8.47%.
On the same count and under the same terms, then `CN(c1ccc(NC(=O)Nc2ccc(OC(F)(F)F)cc2)cc1)c1ccnc(Nc2cccc(S(N)(=O)=O)c2)n1`, with 13.6%.
Same read-out and setting: then `ON=C1CCc2cc(-c3nc(C4CCNCC4)[nH]c3-c3ccncc3)ccc21`, with 73.7%.
Turning to `[O-][S+]1CCN(Cc2ccc(-c3ccc4ncnc(Nc5ccc(OCc6ccccc6)c(Cl)c5)c4c3)o2)CC1`, the inhibition was determined as 20.8%.
On the same count and under the same terms, the result for `NS(=O)(=O)c1ccc(NC=C2C(=O)Nc3ccc4ncsc4c32)cc1` reads 18.7%.
The same measure, in the same setting: the result for `OCc1ccc(-c2nc(-c3ccccn3)c(-c3ccc4c(c3)OCO4)[nH]2)cc1` reads 14.9%; that for `COc1cc(Nc2nccc(-c3cnn4ncccc34)n2)cc(OC)c1`, 10.3%.
For `Cc1ccc2c(-c3ccnc(Nc4ccc5c(c4)OCCO5)n3)c(-c3ccc(C(F)(F)F)cc3)nn2n1`, the inhibition is 23.2%.
On the same count and under the same terms, then `Nc1nccc(-c2c(-c3ccc(F)cc3)ncn2CCCN2CCOCC2)n1`, with 64.9%; and `COc1cccc(-n2nc(C)c3c(N/N=C(\C)c4ccncc4)ncnc32)c1`, with 0.91%; and `Nc1nccc(-c2c(-c3ccc(F)cc3)nn3cc(C(F)(F)F)ccc23)n1`, with 47.2%.
On the same count and under the same terms, then `COc1cc(/C=N/Nc2ncnc3c2cnn3C(C)C)ccc1O`, with 3.92%; and `NC(=O)c1cccc(Nc2nccc(Nc3cccc(F)c3)n2)c1`, with 2.5%; and `COC(=O)Nc1nc2cc(Oc3ccc(NC(=O)Nc4cccc(Br)c4)cc3)ccc2[nH]1`, with 17.1%.
For `NS(=O)(=O)c1ccc(Nc2cc(-c3cccc(O)c3)n[nH]2)cc1`, the inhibition was determined as 9.21%.
Same read-out and setting: then `Cc1ccc2c(-c3ccnc(Nc4cccc(C(F)(F)F)c4)n3)c(-c3ccccc3)nn2n1`, with 73.5%.

The target of another assay is Mitogen-activated protein kinase 11 (Homo sapiens) (UniProt Q15759). The following applies: at 0.1 µM.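 Further: reported values are averaged (mean) percent inhibition of p38beta.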
Chain of Mitogen-activated protein kinase 11 (Homo sapiens) (Q15759 whole entry): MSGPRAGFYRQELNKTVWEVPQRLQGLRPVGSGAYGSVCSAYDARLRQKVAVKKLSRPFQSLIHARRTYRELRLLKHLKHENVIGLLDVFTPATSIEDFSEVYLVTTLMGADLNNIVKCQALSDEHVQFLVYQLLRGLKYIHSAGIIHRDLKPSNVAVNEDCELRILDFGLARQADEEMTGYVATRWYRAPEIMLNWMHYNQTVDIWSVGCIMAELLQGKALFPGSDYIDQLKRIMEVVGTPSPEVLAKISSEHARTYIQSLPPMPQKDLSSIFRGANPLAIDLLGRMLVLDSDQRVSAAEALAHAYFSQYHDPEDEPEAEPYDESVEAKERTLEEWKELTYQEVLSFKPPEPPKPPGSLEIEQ
Turning to `CN1CCN(C(=O)c2ccc(NC(=O)Nc3ccc(N(C)c4ccnc(Nc5ccc(CS(C)(=O)=O)cc5)n4)cc3)cc2)CC1`, the inhibition is 3.2%.
With `Oc1cccc(-c2nc(-c3ccccc3)[nH]c2-c2ccncc2)c1`, the inhibition turned out to be 10.7%.
Turning to `COc1cccc(-n2ncc3c(N/N=C/c4ccc(C)cc4)ncnc32)c1`, the inhibition was 1.15%.
For `CN(C)CCCn1c(-c2nonc2N)nc2cnccc21`, the inhibition amounted to 3.87%.
Still for that read-out and setting: then `NS(=O)(=O)c1cccc(-c2cc3ccncc3cc2OCc2ccccc2)c1`, with 3.17%; and `O=C1Nc2ccccc2/C1=C/Nc1ccc2[nH]c(=O)[nH]c2c1`, with 5.12%.
Still for that read-out and setting: the result for `Cc1ccc(C(=O)NC2CC2)cc1-c1ccc2[nH]ncc2c1` reads 4.23%; that for `N#Cc1c(NC(=O)c2ccccc2F)sc2c1CCCC2`, 0.63%.
As to `COC(=O)c1ccc2c(c1)C(=Cc1cc(Br)c(O)c(Br)c1)C(=O)N2`, the inhibition stood at 2.64%.
The same measure, in the same setting: then `NS(=O)(=O)c1ccc(N/N=C2\C(=O)Nc3ccc(Cl)cc32)cc1`, with 3.71%; and `O=C(Nc1ccc(Oc2ccc3[nH]c(NC(=O)c4ccco4)nc3c2)cc1)Nc1cc(C(F)(F)F)ccc1F`, with 4.14%.
As for `CS(=O)(=O)Nc1cccc(-c2ccc3c(NC(=O)C4CC4)n[nH]c3c2)c1`, the inhibition turned out to be 2.35%.
Same read-out and setting: then `c1ccc(Nc2ncc(-c3ccccc3)o2)cc1`, with 5.86%; and `CC(C)c1ccc(Nc2nccc(-c3cnn4ncccc34)n2)cc1`, with 2.54%.
As for `CCS(=O)(=O)c1ccc(OC)c(Nc2ncc(-c3cccc(OC)c3)o2)c1`, the inhibition came out at 1.06%.
Same read-out and setting: then `N#Cc1cccc(Nc2nccc(-c3cnn4ncccc34)n2)c1`, with 3.01%; and `COc1cc2ncnc(Nc3ccc4c(cnn4Cc4ccccc4)c3)c2cc1OC`, with 1.39%.
Still for that read-out and setting: the result for `COc1cc2ncn(-c3cc(OCc4ccccc4S(C)(=O)=O)c(C#N)s3)c2cc1OC` reads 2.79%.
For `CN(c1ccc(NC(=O)Nc2ccc(OC(F)(F)F)cc2)cc1)c1ccnc(Nc2cccc(S(N)(=O)=O)c2)n1`, the inhibition is 4.81%.
The same measure, in the same setting: the result for `ON=C1CCc2cc(-c3nc(C4CCNCC4)[nH]c3-c3ccncc3)ccc21` reads 7.03%; that for `[O-][S+]1CCN(Cc2ccc(-c3ccc4ncnc(Nc5ccc(OCc6ccccc6)c(Cl)c5)c4c3)o2)CC1`, 1.98%.
On the same count and under the same terms, the result for `NS(=O)(=O)c1ccc(NC=C2C(=O)Nc3ccc4ncsc4c32)cc1` reads 9.06%; that for `OCc1ccc(-c2nc(-c3ccccn3)c(-c3ccc4c(c3)OCO4)[nH]2)cc1`, 4.13%.
In the case of `COc1cc(Nc2nccc(-c3cnn4ncccc34)n2)cc(OC)c1`, the inhibition turned out to be 2.14%.
Consider `Cc1ccc2c(-c3ccnc(Nc4ccc5c(c4)OCCO5)n3)c(-c3ccc(C(F)(F)F)cc3)nn2n1`, for which the inhibition worked out at 1.91%.
Still for that read-out and setting: the result for `Nc1nccc(-c2c(-c3ccc(F)cc3)ncn2CCCN2CCOCC2)n1` reads 6.8%.
For the compound `COc1cccc(-n2nc(C)c3c(N/N=C(\C)c4ccncc4)ncnc32)c1`, the inhibition is 1.51%.
Still for that read-out and setting: the result for `Nc1nccc(-c2c(-c3ccc(F)cc3)nn3cc(C(F)(F)F)ccc23)n1` reads 4.49%; that for `COc1cc(/C=N/Nc2ncnc3c2cnn3C(C)C)ccc1O`, 0.99%.
The same measure, in the same setting: then `NC(=O)c1cccc(Nc2nccc(Nc3cccc(F)c3)n2)c1`, with 0.85%.
On the same count and under the same terms, the result for `COC(=O)Nc1nc2cc(Oc3ccc(NC(=O)Nc4cccc(Br)c4)cc3)ccc2[nH]1` reads 7.96%.
Turning to `NS(=O)(=O)c1ccc(Nc2cc(-c3cccc(O)c3)n[nH]2)cc1`, the inhibition amounted to 7.39%.
The same measure, in the same setting: the result for `Cc1ccc2c(-c3ccnc(Nc4cccc(C(F)(F)F)c4)n3)c(-c3ccccc3)nn2n1` reads 6.89%.
